A number with no mark means an inactive call. The source made the active and inactive calls. The call rests on the fitted dose curve; in most records, active means well fitted activation curve with a large enough effect in the repeat runs; inconclusive means weak or mixed curves; inactive means flat fitted curve, though single readings scatter.
What follows are compounds tested against KiSS-1 receptor (Homo sapiens) (UniProt Q969F8) (assay: Human kisspeptin (KISS1R) small molecule agonists, calcium flux assay in KISS1R-HEK293 cells (AID 1920064)). Settings: KISS1R-HEK293, calcium flux fluorescence, agonist; series mostly up to 76.8 µM; activation: at the top concentration.
Source text: National Center for Advancing Translational Sciences [NCATS]
Division of Preclinical Innovation [DPI]
U.S. Environmental Protection Agency [EPA]
National Institutes of Environmental Health Sciences [NIEHS]
National Toxicology Program [NTP]
U.S. Food and Drug Administration [FDA]
Kisspeptin and its receptor KISS1R play key roles in mammalian reproduction due to their involvement in the onset of puberty and control of the hypothalamic-pituitary-gonadal axis such as regulates GnRH release from the hypothalamus. The kisspeptin/KISS1R system also plays a direct role in peripheral organs (including the ovary, testis, uterus, and placenta) and is implicated in reproductive diseases such as miscarriage and polycystic ovary syndrome (PCOS). Abnormal KISS1R activity is associated with abnormal puberty, infertility, endometriosis, and hormone-dependent tumors. The KISS1 receptor (KISS1R, also called GPR54), a G-protein-coupled receptor (GPCR), acts (through phospholipase C) to increase intracellular inositol trisphosphate and then release intracellular calcium stores. Cell-based KISS1R-HEK293 assay is using HEK293 cells that have been genetically engineered to express the human KISS1R, which activity can be measured by calcium signaling. A compound/drug can activate (agonist) KISS1R that can be monitored by levels of intracellular calcium.
KISS1R-HEK293 cells developed by Codex Corp contain human KISS1R gene, which was stably integrated into HEK 293 cells. The compound activation can be detected by fluorescence intensity via calcium flux assay. This cell line has been used to screen the Tox21 10K compound library to identify agonists of KISS1R.
KISS1R-Hek293 cells were dispensed at 1500 cells/4uL/well in 1536-well black wall/clear bottom plates using a multidrop dispenser. After the assay plates were incubated at a 37 C/5% CO2 incubator for 18 hours, 4 microL of Calcium Dye Solution was added to each well. The plates were incubated at 37 C for 1 hour. And then 23 nL of compounds dissolved in DMSO, positive controls, or DMSO only was transferred to the assay plate by a pin tool station. The fluorescence intensity in the plates was measured using FDSS 7000EX kinetic plate reader with a filter set of Ex/Em=480/540 for 3 min at 1 sec intervals. Each test compound was measured at 15 concentrations and in triplicates.
On the % scale 0 is the no-effect control and ±100 the full control effect.

Sequence of KiSS-1 receptor (Homo sapiens) (Q969F8 whole entry, looked up): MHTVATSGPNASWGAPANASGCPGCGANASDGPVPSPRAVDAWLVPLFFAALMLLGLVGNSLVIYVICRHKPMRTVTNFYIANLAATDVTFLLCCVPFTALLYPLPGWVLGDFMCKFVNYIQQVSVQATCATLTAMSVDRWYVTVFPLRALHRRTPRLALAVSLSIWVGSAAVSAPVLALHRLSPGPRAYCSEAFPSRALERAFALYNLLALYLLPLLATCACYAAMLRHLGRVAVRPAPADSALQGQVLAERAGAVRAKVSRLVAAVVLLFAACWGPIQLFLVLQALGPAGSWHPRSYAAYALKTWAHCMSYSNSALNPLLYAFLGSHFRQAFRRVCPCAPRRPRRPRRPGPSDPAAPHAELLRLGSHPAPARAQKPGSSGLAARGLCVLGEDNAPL

SMILES	activation	Potency
O=[N+]([O-])c1ccc(F)cc1F	-1.57%	
O=C(O)CN(CCN(CC(=O)O)CC(=O)O)CCN(CC(=O)O)CC(=O)O	-1.13% [at 15.8 µM]	
CC(=N\O)/C(C)=N/O	0.163%	
CC(C)S	-5.74%	
CN1[C@@H]2CC[C@H]1CC(NC(=O)n1c(=O)[nH]c3ccccc31)C2 (stereo not given in full)	-0.823% [at 35.3 µM]	
O=c1[nH]c(=O)c2ccccc2o1	-0.58% [at 35.3 µM]	
CC(=O)OCC1=C(C(=O)O)N2C(=O)[C@@H](NC(=O)Cc3cccs3)[C@H]2SC1	-0.818% [at 35.3 µM]	
CCSC(=O)N(CC(C)C)CC(C)C	-3.02%	
NC(=O)N[C@@H](CCC(=O)O)C(=O)O	-1.16% [at 35.3 µM]	
CCCCOC(=O)[C@H](C)O	-0.065%	
OCC(CO)(CBr)CBr		inactive
CC(C)N=C(N)/N=C(\N)Nc1ccc(Cl)cc1	2.21% [at 35.3 µM]	
CC(=O)N(CC(O)CO)c1c(I)c(C(=O)NCC(O)CO)c(I)c(C(=O)NCC(O)CO)c1I (stereo not given)	2.49% [at 35.3 µM]	
CC(=O)N[C@@H](CC(C)C)C(=O)O	13.2% [at 35.3 µM]	
CC(C)Nc1ccccc1	-0.886%	
CC[N+](C)(C)c1cccc(O)c1	0.666% [at 35.3 µM]	
CCCCCC(C)=O		inactive
CCC(C)(C)C1CCC(=O)CC1	6.06%	
N[C@H](Cc1c[nH]c2ccccc12)C(=O)O		inactive
CC1=C(O)C(=O)OC1C (stereo not given)	9.46%	

SMILES	activation	Potency
Clc1cccc(Cl)c1NC1=NCCN1		inactive
N#CCN(CC#N)CCN(CC#N)CC#N	1.12%	
O=C(O)CN(CCCN(CC(=O)O)CC(=O)O)CC(=O)O	-0.261% [at 15.8 µM]	
CC(C)=C1CC[C@@H](C)CC1=O	-8.87%	
O=C(NCC1CCCCN1)c1cc(OCC(F)(F)F)ccc1OCC(F)(F)F (stereo not given)		inactive
OCCc1ccccn1	-1.09%	
CCN(CC#N)c1cccc(C)c1	-7.59%	
C1CSCCS1	-1.04%	
COc1cc(C(=O)N2CCOCC2)cc(OC)c1OC	-0.648% [at 35.3 µM]	
CC(C)CC(=O)OCc1ccccc1	-4.54%	
CCCOC(C(=O)OC1CCN(C)CC1)(c1ccccc1)c1ccccc1	0.398% [at 35.3 µM]	
CC12CCC(C1)C(C)(C)C2O (stereo not given)	1.66%	
CC(C)c1ccc(C=O)cc1	-1.33%	
CCCCC1CCC(O)CC1 (stereo not given)	-0.926%	
Cc1cccc2c1ccc1ccccc12	-0.447%	
O=P(OC(CCl)CCl)(OC(CCl)CCl)OC(CCl)CCl		inactive
C1COCCO1	0.85%	
[O]=[Zr]	1.63%	
CCCCC(CC)C(=O)OCCOCCOCCOC(=O)C(CC)CCCC (stereo not given)		inactive
C1COC1	0.518%	
